Bioassay records deposited in PubChem BioAssay by National Center for Advancing Translational Sciences (NCATS).
Shown are actives, neighbours in structure and some others; about 3.8% of the full set was active somewhere.
Nrf2 inh – inhibitors of Nrf2 signaling | A549 ARE-Fluc reporter, luciferase luminescence, 18-24 h | AID 504444 | Potency, µM (series often up to 46 µM), usual class: inhibitors | 2.1% of 360,000 active; note: nearly all actives have a fitted effect of over 60% in size
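A549 ARE_Fluc cells, 5000/well, 5% FBS OPTI-MEM; compounds in dose-response, 18-24 h at 37 °C/5% CO2; CellTiter-Fluor viability read (Ex 405/Em 525), then BugLite luciferase luminescence = Nrf2 activity.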
A549 viability – kills or reduces viability of A549 cells in Nrf2 counter-screen | 0.16% of 390,000 active | Potency, µM (series often up to 46 µM), actives largely listed as inhibitors | A549 ARE-Fluc cells, CellTiter-Fluor viability, 18-24 h
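A549 ARE-Fluc cells in 5% FBS OPTI-MEM, 5000 cells/well, rested 2 h then exposed to compounds in concentration-response for 18-24 h at 37 °C. Viability by CellTiter-Fluor fluorescence (Ex 405/Em 525) after 30 min; luciferase luminescence (BugLite, 15 min, RT) read afterwards.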
HepG2 tox – kills HepG2 cells in TGF-b inhibitor counter-screen. HepG2 CAGA-GFP viability, ATP luminescence, 18 h. Potency, µM (doses to about 46.1 µM), actives largely listed as cytotoxic. 0.76% of 410,000 active. AID 588856
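CellTiter-Glo luminescence gave cytotoxicity after 18 hours at 37 degrees C. The cells were HepG2 CAGA-GFP in 1% FBS DMEM, stimulated with 500 pg/mL TGF-beta after compound addition. %Activity was normalised to no-cell wells (complete cell-killing) and DMSO (no toxicity), and curves were fitted and classified.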
ATXN viability – reduces viability in counter-screen for ATXN expression inhibitors. S2 cells (HEK-293 line with an ATXN2-luciferase reporter) viability, CellTiter-Fluor protease fluorescence, 24 h. Potency, µM (top dose mostly 56.7 µM), hits mostly cytotoxic. 0.49% of 400,000 active; note: nearly all actives have a fitted effect of over 40% in size
TGFb inhibitor – blocks TGF-b signaling; HepG2 CAGA-GFP TGF-b/SMAD3 reporter, GFP fluorescence, 18 h; TGF-beta stimulated, 500 pg/mL final; Potency, µM (doses to about 46.1 µM), hits mostly inhibitors; 1.2% of 410,000 active; AID 588855; note: nearly all actives have a fitted effect of over 65% in size
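Using HEPG2 CAGA-GFP reporter cells at 1000 cells/well, we pinned test compounds, stimulated with recombinant TGF-beta (500 pg/mL final) and measured total well GFP after 18 h.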
ATXN2 expr inh – reduces ATXN2 reporter expression in HEK-293 cells | HEK-293 ATXN2-luciferase reporter, luminescence, 24 h | Potency, µM (top dose mostly 57 µM), most hits filed as inhibitors | 0.72% of 360,000 active | AID 1745845; note: nearly all actives have a fitted effect of over 55% in size
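qHTS (up to 57 uM final) was run with 24 h compound exposure of reporter cells at 37 °C. Each well was multiplexed: SteadyGlo luminescence measured ATXN2-luciferase expression after a fluorogenic Gly-Phe-AFC viability readout (25 uM final).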
Hits are given with their value; - = inactive; ? = inconclusive; . = no result shown; ! = not confirmed by another sample. Calls come from the whole dose curve; as a rule, active = well fitted curve in the direction sought with a large enough effect; inconclusive = small, poorly fitted or top-dose-only effect, or another doubt; inactive = no such curve, though single readings can be large; an effect the other way counts as inactive or inconclusive.

SMILES	Nrf2 inh	A549 viability	HepG2 tox	ATXN viability	TGFb inhibitor	ATXN2 expr inh
Cn1cc([N+](=O)[O-])c(C(=O)Nc2nc(-c3ccc(Cl)cc3)cs2)n1	.	?	6.3µM	-	?	-
CC1CCc2nn(CC(=O)Nc3ccccc3Cl)cc2C1 (stereo not drawn)	?	-	-	-	-	-
CCOc1cc(/C=N/NC(N)=S)cc(Br)c1OCc1ccccc1C	?	-	-	?	-	?
Cc1ccc(NC(=S)NC(NC(=O)c2ccccc2)C(Cl)(Cl)Cl)c(C)c1 (stereo not drawn)	21µM	?	-	?	?	-
CN(C)S(=O)(=O)c1ccc(NC(=O)CSc2nc3ccccc3n2-c2ccccc2)cc1	21µM	-	-	-	-	-
COc1ccc(OC)c(C2CC(=O)Nc3ccc4ccccc4c32)c1 (stereo not drawn)	?	?	-	?	-	-
Cc1ccc(C(=O)NC(=S)Nc2ccc(-c3cc4ccccc4oc3=O)cc2)c(C)c1	?	-	-	-	-	?
COCCCNC(=O)C[C@H]1C[C@H](C(=O)N2CCCCC2)[C@@]2(CCc3ccccc3)c3[nH]c4cc(-c5ccco5)ccc4c3CCN2C1=O	23µM	-	-	?	?	-
Cc1ccc2c(c1)N(C(=O)N1CCC(C(=O)NCc3ccccc3F)CC1)CC(C)O2 (stereo not drawn)	?	-	-	.	13µM	.
Cc1ccc2nc(-c3ccccc3)c(Cc3cccc(Cl)c3)n2c1	.	.	-	?	14µM	-
CCn1c(CN2CCOCC2)nc2cc(NC(=O)c3cc(OC)c(OC)c(OC)c3)ccc21	?	-	-	-	-	-
CC(=O)NCCCNC(=S)NCCCN(Cc1ccc(Cl)cc1)c1ccc(Br)cn1	?	-	13µM!	?	16µM	?
O=c1c2cn[nH]c2nc(SCc2cccc(Br)c2)n1-c1ccc(Cl)cc1	.	-	-	.	-	.
CC(C)(C)c1csc(NC(=O)c2ccc(Cl)s2)n1	.	?	-	-	?	-
Fc1ccccc1C1c2cccn2CCN1C(=S)Nc1ccc(Br)cc1 (stereo not drawn)	?	-	-	-	22µM	?
Cc1ccc(S(=O)(=O)NCCC(=O)Nc2cc(S(=O)(=O)N(C)C)ccc2C)cc1C	7.3µM	-	-	-	-	-
O=C(NC(c1ccc(Cl)cc1)c1ccsc1)C1CCN(Cc2cccc(Cl)c2)CC1 (stereo not drawn)	.	.	-	?	?	?
N=c1c2c(ncn1-c1ccccc1)Oc1ccc3ccccc3c1C2c1ccc2c(c1)OCO2 (stereo not drawn)	20.6µM	14.6µM	.	.	.	.
Cc1cc(C)c(C)c(OC(=O)c2sc(Cl)nc2C)c1	?	-	-	22.4µM	-	20µM
Cc1ccc(N(C(=O)Cn2nnc3ccccc32)C(C(=O)NCc2ccccc2)c2ccccn2)cc1 (stereo not drawn)	-	-	-	-	-	-
COCCN(Cc1cc2cc3c(cc2nc1Cl)OCO3)C(=O)Nc1ccccc1OC	-	-	-	-	-	-
CCc1cc(-c2[nH]ncc2-c2ccc3c(c2)OCO3)c(O)cc1O	-	-	-	?	?	11µM
CCCc1c(-c2cccc(Cl)c2)ncn1CCc1ccccc1OC	.	.	.	22µM	.	?
Cc1ccc(NC(=O)C2CCCN2S(=O)(=O)c2cccc3cccnc23)cc1C (stereo not drawn)	-	-	-	.	?	.
COc1cccc(C2c3c(ncn(-c4ccccc4)c3=N)Oc3ccc4ccccc4c32)c1 (stereo not drawn)	14.6µM!	14.6µM!	.	.	.	.
COc1ccc2c(c1)OC(C)CN(CCNC(=O)c1ccc(-n3cccn3)cc1)C2 (stereo not drawn)	.	.	.	-	.	.
O=C(Nc1ccc(N2CCCCC2)c(Cl)c1)c1ncn[nH]1	8.2µM	-	-	-	-	-
O=S(=O)(NCC(c1cccs1)S(=O)(=O)c1ccccc1)c1ccccc1 (stereo not drawn)	.	-	10µM	.	7.1µM	.
CCOc1ccc(NS(=O)(=O)c2ccc(C(=O)N(C)Cc3cccc(OC)c3OC)cc2)cc1	14.6µM	-	-	-	-	-
C[C@H](c1ccccc1)N1C[C@H](COCc2ccccc2)Oc2cc(N3CCC[C@H]3C(N)=O)ccc2S1(=O)=O	.	.	.	?	.	-
